What all share (design): scale not given: direction of the effect not stated beside the values
In experiment [1] the target is Protein translocase subunit SecA (Escherichia coli (strain K12)) (UniProt P10408). Nature of the experiment: Assay to Identify E. coli SecA ATPase Inhibitors. The format is functional. Particulars: 30 µM.
In experiment [2] the target is T1, Ubiquitin-activating enzyme e1, putative (Leishmania donovani (strain BPK282A1)) (UniProt E9BSI1).
T1 sequence (whole entry): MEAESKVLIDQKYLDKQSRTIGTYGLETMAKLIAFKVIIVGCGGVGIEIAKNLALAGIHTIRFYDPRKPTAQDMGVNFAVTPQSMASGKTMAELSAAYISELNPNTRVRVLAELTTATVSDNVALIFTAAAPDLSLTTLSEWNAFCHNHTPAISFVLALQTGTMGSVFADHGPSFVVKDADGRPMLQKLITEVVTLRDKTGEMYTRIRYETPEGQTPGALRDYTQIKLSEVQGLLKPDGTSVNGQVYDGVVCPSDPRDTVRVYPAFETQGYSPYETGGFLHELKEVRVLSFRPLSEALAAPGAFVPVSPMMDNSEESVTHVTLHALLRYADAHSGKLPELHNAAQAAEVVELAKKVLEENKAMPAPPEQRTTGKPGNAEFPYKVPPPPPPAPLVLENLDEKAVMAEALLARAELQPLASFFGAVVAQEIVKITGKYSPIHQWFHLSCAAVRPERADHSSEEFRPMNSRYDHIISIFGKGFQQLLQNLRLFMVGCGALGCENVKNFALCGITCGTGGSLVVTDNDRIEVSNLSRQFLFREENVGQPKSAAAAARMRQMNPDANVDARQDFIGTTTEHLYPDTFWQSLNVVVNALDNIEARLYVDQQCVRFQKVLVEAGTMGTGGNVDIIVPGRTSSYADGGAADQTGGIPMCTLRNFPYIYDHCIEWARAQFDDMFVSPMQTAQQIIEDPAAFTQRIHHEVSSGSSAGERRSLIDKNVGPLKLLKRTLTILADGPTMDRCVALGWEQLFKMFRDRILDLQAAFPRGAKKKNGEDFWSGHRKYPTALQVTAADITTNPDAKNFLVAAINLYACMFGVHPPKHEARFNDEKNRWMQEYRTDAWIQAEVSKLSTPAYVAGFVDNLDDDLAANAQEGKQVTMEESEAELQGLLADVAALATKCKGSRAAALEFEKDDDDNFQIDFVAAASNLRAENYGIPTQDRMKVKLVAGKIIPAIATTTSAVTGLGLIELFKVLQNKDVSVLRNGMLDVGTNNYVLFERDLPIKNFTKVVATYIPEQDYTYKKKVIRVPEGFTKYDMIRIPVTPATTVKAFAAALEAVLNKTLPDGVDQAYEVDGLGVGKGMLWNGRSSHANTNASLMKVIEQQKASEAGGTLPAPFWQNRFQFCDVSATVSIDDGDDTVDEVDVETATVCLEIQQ
Nature of the experiment: Leishmania donovani Ubiquitin Activating Enzyme (LdE1). The class given is functional. Particulars: 30 µM.

Experiment [3] deals with AMP-activated protein kinase, AMPK (Homo sapiens) (UniProt P54646+O43741+P54619+Q9UGJ0+Q9Y478+Q13131+Q9UGI9). Put plainly: AMP-dependent Kinase enzyme assay. An in vitro enzyme assay that detects ADP turnover that is directly proportional to AMPK activity. This uses naive AMPK that is activated during the assay with MK-8722. The format is functional. The note with it: 30 µM.

Experiment [4] concerns the target Sialic acid-binding Ig-like lectin 9 (Homo sapiens) (UniProt Q9Y336). Put plainly: Hs-Siglec9 ALPHAscreen SOP 20170721. Particulars: 10 µM.
Experiment [5] deals with Trypanosoma cruzi. Put plainly: Trypanosoma cruzi phosphomannomutase and mannose-1-phosphate guanylyltransferase assay. The class given is functional. Particulars: 10 µM.
The target in experiment [6] is T2, Arginase-2, mitochondrial (Homo sapiens) (UniProt P78540).
T2 sequence (whole entry): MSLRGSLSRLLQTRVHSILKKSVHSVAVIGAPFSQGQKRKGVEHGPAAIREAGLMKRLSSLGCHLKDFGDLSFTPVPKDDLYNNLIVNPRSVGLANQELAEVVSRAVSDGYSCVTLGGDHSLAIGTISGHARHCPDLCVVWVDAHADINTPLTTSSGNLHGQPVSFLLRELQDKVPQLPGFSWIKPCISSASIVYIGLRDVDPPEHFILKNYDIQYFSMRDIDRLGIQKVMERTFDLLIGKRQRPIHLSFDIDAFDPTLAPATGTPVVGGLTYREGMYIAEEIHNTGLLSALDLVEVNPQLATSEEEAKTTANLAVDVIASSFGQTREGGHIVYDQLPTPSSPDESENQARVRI
Put plainly: in vitro enzyme assay to detect the production of urea directly proportional to the activity of Arginase II. Note: in the data most compounds retested in dose-response had high values. The note with it: 33.3 µM. The class given is functional.

The target of experiment [7] is T3, Proteasome subunit beta (Trypanosoma cruzi) (UniProt O96673).
T3 sequence (whole entry): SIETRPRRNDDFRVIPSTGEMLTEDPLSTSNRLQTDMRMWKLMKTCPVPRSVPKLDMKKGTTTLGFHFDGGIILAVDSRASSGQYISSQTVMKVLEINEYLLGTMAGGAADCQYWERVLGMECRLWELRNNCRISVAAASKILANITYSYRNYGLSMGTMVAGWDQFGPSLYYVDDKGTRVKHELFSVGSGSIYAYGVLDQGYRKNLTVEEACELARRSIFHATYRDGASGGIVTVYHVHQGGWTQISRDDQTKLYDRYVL
Nature of the experiment: Trypanosoma cruzi proteasome chymotrypsin-like activity (TcProtChymo) assay. Note: in the data most compounds retested in dose-response had high values. The note with it: 9.37 µM. The format is functional.

For experiment [8], the species on record is Homo sapiens. Put plainly: To identify inhibition of the IFN signalling (Jak-Stat) pathway via expression of an eGFP reporter gene under the control of an IFN-stimulated response element (ISRE) containing MxA promoter. The class given is functional. Particulars: 30 µM. On the technique in general: A reporter such as luciferase makes a cellular process visible.

For experiment [9], the target named is T4, Tyrosyl-tRNA synthetase, putative (Trypanosoma cruzi (strain CL Brener)) (UniProt Q4DSP6).
T4 sequence (whole entry): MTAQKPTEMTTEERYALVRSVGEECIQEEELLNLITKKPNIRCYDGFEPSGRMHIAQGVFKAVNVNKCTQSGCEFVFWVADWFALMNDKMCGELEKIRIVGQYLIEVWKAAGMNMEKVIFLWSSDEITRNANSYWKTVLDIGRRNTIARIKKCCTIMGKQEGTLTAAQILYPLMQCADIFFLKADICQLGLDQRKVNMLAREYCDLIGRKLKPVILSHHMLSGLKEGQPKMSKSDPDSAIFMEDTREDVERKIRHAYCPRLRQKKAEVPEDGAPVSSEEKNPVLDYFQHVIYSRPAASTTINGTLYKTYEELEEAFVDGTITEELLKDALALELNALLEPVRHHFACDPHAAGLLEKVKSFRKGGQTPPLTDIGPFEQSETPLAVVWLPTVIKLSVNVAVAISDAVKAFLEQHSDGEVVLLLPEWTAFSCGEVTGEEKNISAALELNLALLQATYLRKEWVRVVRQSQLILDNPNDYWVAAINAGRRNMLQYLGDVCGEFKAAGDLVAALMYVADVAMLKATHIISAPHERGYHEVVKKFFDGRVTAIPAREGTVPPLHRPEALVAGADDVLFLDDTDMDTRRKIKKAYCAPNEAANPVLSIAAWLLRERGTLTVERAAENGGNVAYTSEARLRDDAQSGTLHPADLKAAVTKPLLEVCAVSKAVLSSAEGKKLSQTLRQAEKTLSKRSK
Nature of the experiment: Trypanosoma cruzi tyrosyl tRNA synthetase (TcYRS) _High Tyrosine SOP. Note: in the data most compounds retested in dose-response had high values. The format is functional. The note with it: 30 µM.

Experiment [10] deals with T4, Tyrosyl-tRNA synthetase, putative (Trypanosoma cruzi (strain CL Brener)). Nature of the experiment: Trypanosoma cruzi tyrosyl tRNA synthetase (TcYRS) SOP. The format is functional. Particulars: 30 µM.
For experiment [11], the target named is Chromo domain-containing protein 1 (Saccharomyces cerevisiae (strain ATCC 204508 / S288c) (Baker's yeast)) (UniProt P32657). Nature of the experiment: ScCHD-1 Enzyme Inhibition Assay. Note: in the data most compounds retested in dose-response had high values. The format is functional. The note with it: 30 µM.

For some of these results: Measured potencies and affinities stand elsewhere.

Chain of Sialic acid-binding Ig-like lectin 9 (Homo sapiens) (Q9Y336 whole entry): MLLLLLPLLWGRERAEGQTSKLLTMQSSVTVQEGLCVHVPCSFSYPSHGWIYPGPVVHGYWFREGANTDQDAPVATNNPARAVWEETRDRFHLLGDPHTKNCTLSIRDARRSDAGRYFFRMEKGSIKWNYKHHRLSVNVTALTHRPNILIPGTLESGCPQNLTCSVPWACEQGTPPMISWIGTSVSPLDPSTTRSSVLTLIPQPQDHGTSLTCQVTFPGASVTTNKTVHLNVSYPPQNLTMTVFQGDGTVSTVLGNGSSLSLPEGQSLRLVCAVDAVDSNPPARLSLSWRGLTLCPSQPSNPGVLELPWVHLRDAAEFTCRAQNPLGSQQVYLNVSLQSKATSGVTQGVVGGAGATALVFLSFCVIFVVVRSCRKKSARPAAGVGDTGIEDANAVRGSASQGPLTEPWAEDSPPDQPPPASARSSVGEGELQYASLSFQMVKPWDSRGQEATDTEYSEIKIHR
Chain of Protein translocase subunit SecA (Escherichia coli (strain K12)) (P10408 whole entry): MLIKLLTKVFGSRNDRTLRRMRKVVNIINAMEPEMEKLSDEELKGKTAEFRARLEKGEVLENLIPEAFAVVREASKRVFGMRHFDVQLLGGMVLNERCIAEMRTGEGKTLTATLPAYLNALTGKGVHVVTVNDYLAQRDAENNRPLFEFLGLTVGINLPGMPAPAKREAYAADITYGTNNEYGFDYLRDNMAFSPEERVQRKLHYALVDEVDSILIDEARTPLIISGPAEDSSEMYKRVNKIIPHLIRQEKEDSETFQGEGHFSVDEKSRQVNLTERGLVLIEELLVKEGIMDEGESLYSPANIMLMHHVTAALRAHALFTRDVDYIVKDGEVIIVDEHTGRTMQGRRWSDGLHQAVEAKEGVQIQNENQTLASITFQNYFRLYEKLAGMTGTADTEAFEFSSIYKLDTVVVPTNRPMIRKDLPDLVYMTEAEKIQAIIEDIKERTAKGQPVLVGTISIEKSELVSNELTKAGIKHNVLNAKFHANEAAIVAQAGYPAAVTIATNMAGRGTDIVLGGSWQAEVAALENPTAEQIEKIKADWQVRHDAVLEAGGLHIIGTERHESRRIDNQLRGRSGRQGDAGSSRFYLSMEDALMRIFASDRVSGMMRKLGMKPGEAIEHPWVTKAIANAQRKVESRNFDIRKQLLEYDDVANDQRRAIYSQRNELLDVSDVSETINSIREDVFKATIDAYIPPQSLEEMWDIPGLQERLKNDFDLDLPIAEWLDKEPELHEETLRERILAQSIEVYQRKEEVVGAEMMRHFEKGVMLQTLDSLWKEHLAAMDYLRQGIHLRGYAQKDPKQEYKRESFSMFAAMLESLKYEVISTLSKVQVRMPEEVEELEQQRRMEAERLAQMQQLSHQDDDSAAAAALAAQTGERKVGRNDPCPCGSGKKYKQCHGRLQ
Chain of Chromo domain-containing protein 1 (Saccharomyces cerevisiae (strain ATCC 204508 / S288c) (Baker's yeast)) (P32657 whole entry, the tested form may be a part): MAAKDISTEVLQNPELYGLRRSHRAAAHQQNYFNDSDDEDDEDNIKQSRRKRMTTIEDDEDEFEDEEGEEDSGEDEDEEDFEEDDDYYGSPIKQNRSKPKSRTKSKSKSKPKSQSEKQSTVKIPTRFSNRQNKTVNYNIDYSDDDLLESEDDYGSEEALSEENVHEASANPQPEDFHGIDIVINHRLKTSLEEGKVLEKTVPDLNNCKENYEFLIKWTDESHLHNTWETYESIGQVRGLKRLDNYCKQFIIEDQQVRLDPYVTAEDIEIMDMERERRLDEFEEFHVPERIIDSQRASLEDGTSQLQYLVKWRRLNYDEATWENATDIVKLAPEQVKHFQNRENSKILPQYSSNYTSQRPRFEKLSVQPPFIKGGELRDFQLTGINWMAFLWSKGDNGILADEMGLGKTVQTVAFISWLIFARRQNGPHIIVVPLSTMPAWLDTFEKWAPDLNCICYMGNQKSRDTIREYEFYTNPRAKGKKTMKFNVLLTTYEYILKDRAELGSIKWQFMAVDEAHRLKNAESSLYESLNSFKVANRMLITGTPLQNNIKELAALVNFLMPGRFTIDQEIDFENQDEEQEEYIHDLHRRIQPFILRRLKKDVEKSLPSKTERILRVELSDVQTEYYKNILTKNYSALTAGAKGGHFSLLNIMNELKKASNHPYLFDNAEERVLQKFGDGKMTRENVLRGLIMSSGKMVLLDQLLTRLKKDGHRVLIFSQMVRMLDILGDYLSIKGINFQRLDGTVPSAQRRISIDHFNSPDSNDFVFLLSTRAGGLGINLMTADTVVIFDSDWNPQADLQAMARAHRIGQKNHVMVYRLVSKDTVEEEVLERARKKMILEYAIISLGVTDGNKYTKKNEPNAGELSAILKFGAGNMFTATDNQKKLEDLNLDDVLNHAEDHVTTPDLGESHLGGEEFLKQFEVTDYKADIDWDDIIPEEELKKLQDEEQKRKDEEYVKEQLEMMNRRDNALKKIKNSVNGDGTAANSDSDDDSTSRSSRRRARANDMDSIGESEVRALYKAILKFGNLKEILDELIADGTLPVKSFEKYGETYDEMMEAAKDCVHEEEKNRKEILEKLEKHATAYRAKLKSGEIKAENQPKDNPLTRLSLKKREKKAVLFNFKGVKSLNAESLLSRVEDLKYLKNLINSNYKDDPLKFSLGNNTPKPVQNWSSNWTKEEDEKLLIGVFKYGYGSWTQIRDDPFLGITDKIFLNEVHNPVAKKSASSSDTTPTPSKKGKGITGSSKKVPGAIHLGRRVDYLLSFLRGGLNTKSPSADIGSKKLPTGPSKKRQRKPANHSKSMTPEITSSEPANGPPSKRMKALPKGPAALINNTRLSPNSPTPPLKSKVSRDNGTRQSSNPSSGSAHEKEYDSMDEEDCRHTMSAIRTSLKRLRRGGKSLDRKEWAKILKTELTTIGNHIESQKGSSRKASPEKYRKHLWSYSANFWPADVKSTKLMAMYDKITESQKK

As for `COc1cc(C)nc(N2CCN(Cc3nccn3C)CC2)n1`, the Percent Effect is -2.16% in [1]; 9.72% in experiment [2]; 3.08% in experiment [3]; -2.82% in experiment [4]; -0.875% in experiment [5]; 1.32% in experiment [6]. Besides, the Percent Effect was 10.3% in experiment [7]; 0.819% in experiment [8]; 2.1% in [9]; 2.56% in [10]; -3.1% in experiment [11].
In the case of `CC(C)c1noc(C(C)N2CCN(Cc3ccsc3)CC2)n1` (stereo unspecified), the Percent Effect in [1] is -4.95%; in experiment [2] it was 7.89%; in experiment [3], -4.06%; in experiment [4] it was -4.87%; in experiment [5], -3.46%; in [6] it was 3.6%. Moreover, the Percent Effect is -2.45% in [7]; -18.3% in experiment [8]; 4.43% in experiment [9]; 3.7% in experiment [10]; 4.12% in [11].
As to `c1ccc(OC[C@]23COC[C@H]2CN(c2ncccn2)C3)nc1`, the Percent Effect in experiment [1] is 0.189%; in [2], 8%; in [3] it was 1.07%; in experiment [4] it was 5.7%; in [5], 6.37%; in experiment [6], -59.3%. Moreover, the Percent Effect in experiment [7] is 12.7%; in experiment [8] it was -4.34%; in experiment [9] it was 3.12%; in experiment [10] it was 17.5%; in experiment [11], -8.1%.
With `c1cnn(CC2CN(CCc3ccncc3)CCO2)c1` (stereo unspecified), the Percent Effect in experiment [1] is 1.49%; in [2] it was 13%; in [3], 1.87%; in experiment [4], -13.5%; in experiment [5], -2.06%; in [6], 0.632%. Moreover, the Percent Effect was 6.22% in experiment [7]; 32% in experiment [8]; 4.76% in [9]; 21.2% in experiment [10]; -16.1% in experiment [11].
As for `CC(C)n1ccnc1C1CCN(Cc2ccc(Cl)s2)CC1`, the Percent Effect was -4.43% in experiment [1]; 7.79% in [2]; 1.43% in experiment [3]; 13.8% in [4]; 7.96% in experiment [5]; 6.9% in experiment [6]. Also, the Percent Effect in [7] was 6.99%; in [8] it was 9.49%; in experiment [9], 8.6%; in [10] it was 16.1%; in [11] it was -1.15%.
Turning to `Cc1cc(C[S+]([O-])CC(=O)NCC(C)C)no1` (stereo unspecified), the Percent Effect was -4.4% in experiment [1]; 18.2% in experiment [2]; 6.46% in experiment [3]; -1.61% in [4]; -2.06% in experiment [5]; -2.49% in [6]. The Percent Effect in [7] was 0.676%; in [8], -13.6%; in experiment [9], 7.77%; in experiment [10], 12.2%; in experiment [11] it was -5.33%.
In the case of `CC(C)c1nn(C)c(Cl)c1CNCc1ccc2c(c1)OCCO2`, the Percent Effect in experiment [1] is -4.72%; in [2], 10.5%; in [3], 2.72%; in experiment [4], 8.57%; in [5], 3.27%; in [6], -5.04%. Moreover, the Percent Effect was 2.28% in experiment [7]; -34.1% in experiment [8]; 5.42% in experiment [9]; 16.1% in experiment [10]; 0.827% in [11].
On to `O=S(=O)(CCNCc1cccc2c1OCCO2)N1CCOCC1`, for which the Percent Effect in [1] is 0.589%; in experiment [2], 10.8%; in [3], -8.76%; in experiment [4], 1%; in experiment [5] it was -0.965%; in experiment [6], -0.476%. For the same compound, the Percent Effect was 9.14% in [7]; 24.3% in experiment [8]; 5.82% in experiment [9]; 4.88% in experiment [10]; -2.36% in [11].
In the case of `CC(=O)N1CCCN(C(=O)NCc2cc[nH]n2)CC1`, the Percent Effect was -8.38% in experiment [1]; 13.2% in [2]; -10.6% in [3]; 1.18% in [4]; 11.1% in experiment [5]; 1.08% in experiment [6]. Besides, the Percent Effect in [7] was 14.6%; in experiment [8], 1%; in experiment [9], 11.3%; in experiment [10], 23.5%; in experiment [11], -8.49%.
As to `CCCn1ncc(CN2C[C@@H]3CCCN3C[C@@H]2CCSC)c1C`, the Percent Effect in [1] is 0.712%; in experiment [2], 9.46%; in experiment [3], 3.26%; in [4], -4.09%; in experiment [5], -5.93%; in experiment [6] it was -3.02%. Also, the Percent Effect was 19.5% in experiment [7]; 8.73% in experiment [8]; 3.23% in [9]; 6.49% in experiment [10]; -15% in experiment [11].
In the case of `CCc1n[nH]c(C2CN(C(=O)c3cnc(C)s3)CCO2)n1` (stereo unspecified), the Percent Effect was -5.53% in [1]; 12.7% in [2]; -5.15% in experiment [3]; 12.5% in [4]; 5% in experiment [5]; -1.9% in experiment [6]. Moreover, the Percent Effect in [7] is -3.03%; in [8] it was -0.688%; in [9], 3.45%; in experiment [10], 8.86%; in experiment [11] it was -5.66%.

(Values after ChEMBL document CHEMBL3988442, “University of Dundee, Small-Polar-MMV Screening Library” (2021).)
